Compound activity (PubChem)
This is one part of a sample in which hits are shown more often than they occur.
HTT cytoprotect: cytoprotection in Huntington HTT-Q103 PC12 cell model; PC12 HTT-Q103 induced, cytoprotection, ATP luminescence, 40 h; Potency, µM (highest dose often 56.4 µM), for inactives: cytoprotection (ATP increase), actives largely listed as activators; actives 0.14% (n = 230,000); further: potency means the concentration at half of the fitted maximal effect; % of control where 0% means no effect; nearly all actives have a fitted effect of over 45% in size
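Readout: ATPlite luminescence (ATP level). Model: stable PC12, inducible Htt exon1 Q103-GFP. Inducer: tebufenozide, 100 nM final. Compounds: dose series. No G418 in medium.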
PNC inhibitor: inhibitors of perinucleolar compartment assembly; PC3M PTB-GFP, PNC prevalence imaging, 16 h; hits give low values; activity change (PNC), negative = inhibition, % at 10 µM; actives 3.1% (n = 140,000); AID 2417;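 active means readout at or below -70, meaning at least 70% loss of cells showing the perinucleolar compartment, a nuclear body marking cancer cells; inconclusive means readout between -30 and a set limit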;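 further: plate controls were DMSO wells for no effect and camptothecin positive control wells for full effect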
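Read-out is percentage of cells bearing a perinucleolar compartment, from automated 20x imaging of fixed, Hoechst-stained PC3M PTB-GFP cells. Cells were seeded 4 h, then exposed 16 h to compound (23 nl of library stock) in duplicate plates.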
HttQ103 aggreg: reduces HttQ103-GFP aggregates in PC12 cells; PC12 HttQ103-GFP aggregates, Acumen cytometry, 40 h; AID 1688; actives 1.1% (n = 220,000); Potency, µM (doses to about 46.1 µM), without a hit: at the highest dose activity change, negative = inhibition, most hits filed as inhibitors; further: potency means the concentration at half of the fitted maximal effect; on the % scale 0 is the no-effect control and ±100 the full control effect; nearly all actives have a fitted effect of over 60% in size
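Multiplexed with ATP-based cell death, this channel scores GFP aggregates in PC12 cells expressing inducible HTTex1-Q103-GFP. Induction used 100 nM tebufenozide; compounds were tested in concentration series.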
Starred values were filed as active, the others as inactive; ? = inconclusive; . = no result shown; [ ] = remark or other dose. Unless noted, the call rests on the fitted dose curve; in most records, active means well fitted curve in the direction sought with a large enough effect; inconclusive means small, poorly fitted or top-dose-only effect, or another doubt; inactive means no such curve, though single readings can be large; an effect the other way counts as inactive or inconclusive.

SMILES	HTT cytoprotect	PNC inhibitor	HttQ103 aggreg
O=C(COc1ccc(Cl)cc1)OCC(=O)N1CCCCCC1	11.9%	?	10.1%
N#CCSc1nnc(COc2cccc3ccccc23)n1-c1ccccc1	-32.8%	-24.3	?
CN(Cc1cccs1)CC(O)COCc1ccco1 (configuration not stated)	8.4%[10 µM]	-3.7	?
COc1ccc(NC(=O)/C(Cl)=C(/Cl)S(=O)Cc2ccccc2)cn1 (configuration not stated)	-91.4%	?	5.01µM*
COCCn1c(SCC(=O)N2CCc3ccccc3C2)nc2cc(Cl)ccc2c1=O	.	14.2	-31.8%
COc1ccc(OC)c(CNc2nc3ccccc3n2CCN2CCCCC2)c1	6.8%	3.2	6.5%
Cc1ccc(NS(=O)(=O)c2cccc(C(=O)O)c2)cc1S(=O)(=O)N1CCCCC1	-0.7%[10 µM]	10.6	-26.3%
Cc1ccccc1NC(=O)/C(C#N)=C\c1cccnc1	27.1%[10 µM]	-81.8*	5.2%
O=C(O)c1ccccc1C(=O)Nc1ccc(-n2nccc2C(F)(F)F)cc1	11.0%[10 µM]	.	2.4%[9.22 µM]
CCCCCn1c(SCC#N)nc2cc(C(=O)NCC3CCCO3)ccc2c1=O (configuration not stated)	-17.5%	?	-15.1%
CCC(C)(C)n1nnnc1C(c1ccncc1)N1CCC(C)CC1 (configuration not stated)	-6.5%[10 µM]	-118.9*	-5.7%
CCOC(=O)c1c(C)n(-c2ccc(C)cc2)c2c(C(C(C)=O)C(=O)O)c(Br)c(O)c(O)c12 (configuration not stated)	?	?	12.6µM*
CS(=O)(=O)c1ccc2nc(NC(=O)CCC(=O)c3cccs3)sc2c1	-11.9%[10 µM]	-22.6	0.794µM*
CCOc1cc([C@@H]2C[C@H]3CN(c4ccccc4)C(=O)[C@]34CCCN24)ccc1OC	-161.3%	.	7.08µM*
COc1ccc(Oc2nnc(C)c3ccccc23)cc1	-21.7%	33.7	14.2%
O=C(Cc1cccs1)N1CCN=C1SCc1ccccc1F	2.0%	.	14.2%
COCCNC(=O)c1c[nH]c2ccc(S(=O)(=O)N3CCc4ccccc43)cc2c1=O	-47.4%	.	-14.6%
N/C(=N\OC(=O)c1cccs1)c1ccc(Cl)cc1	7.7%[10 µM]	.	25.3%[9.22 µM]
COc1ccc(CCNC(=O)CSc2nnc(Cn3c(=O)sc4ccccc43)n2C)cc1OC	-1.7%[0.074 µM]	-15.2	-1.8%
CCCC1(C)Nc2ccccc2-c2nc3ccccc3n21 (configuration not stated)	-25.7%	-82.0*	-8.3%
O=C1CSC(=S)N1/N=C/c1cccnc1	.	.	0.891µM*
O=C(O)c1ccc(C(=O)c2ccc3c(c2)C(=O)N(CC2CCCO2)C3=O)cc1 (configuration not stated)	-14.8%[10 µM]	.	-4.5%[9.22 µM]
CCn1c(COc2cccc3ccccc23)nnc1SCC(=O)OC1CCCCC1	-5.5%	20.1	-1.0%
N/C(=N\OC(=O)c1ccco1)c1cccc(Br)c1	-47.4%[10 µM]	-18.5	3.6%
O=C1NC(c2ccccc2)(C(F)(F)F)C(=O)N1Cc1cccnc1 (configuration not stated)	2.3%[0.074 µM]	-84.6*	-14.6%
SMILES	HTT cytoprotect	PNC inhibitor	HttQ103 aggreg
C/C(Cl)=C\Cn1c(NCCc2ccccc2)nc2c1c(=O)n(C)c(=O)n2C	-64.4%	-22.2	4.47µM*
O=[N+]([O-])c1ccc(Oc2ccc(F)cc2)c2ccncc12	-2.6%	-29.4	10µM*
COCCNC(=O)CN(Cc1ccc2c(c1)OCO2)C(=O)CCC(=O)Nc1nccs1	21.9%[10 µM]	7.9	-16.0%
COc1ccc(N2C(=O)CCC(C(=O)N(C)CCc3ccccn3)C2c2ccc(OC)c(OC)c2)cc1 (configuration not stated)	-19.3%	.	5.8%
Cc1cc(NC(=O)CSc2nc3ccsc3c(=O)n2CCCC(=O)NCCc2ccccc2)no1	-0.8%	.	5.0%
CCCC(=O)N(CCN(C(=O)CCC)c1ccccc1)c1ccccc1	13.4%[10 µM]	-100.0*	-20.4%
CCC(C)(C)n1nnnc1C(c1ccccc1)N1CCN(Cc2ccccc2)CC1 (configuration not stated)	18.2%[10 µM]	.	9.7%[9.22 µM]
CN(C)C(=O)/C=C\c1cn(-c2ccccc2)nc1-c1ccc2c(c1)OCCO2	14.1%	.	-16.5%
COc1cccc(C(O)c2cnc(C(C)C)n2C)c1 (configuration not stated)	32.0%[10 µM]	.	12.5%[9.22 µM]
CS(=O)(=O)N(CC(=O)Nc1cc(Cl)ccc1Cl)c1ccccc1Cl	10.6%	-6.5	24.9%[9.22 µM]
Cc1noc(C)c1C(=O)N1CCN(Cc2ccccc2)CC1	0.8%	-8.7	-7.3%
O=C(CSc1nnc(-c2ccc(Cl)cc2)n1Cc1ccco1)Nc1ccc2c(c1)OCCO2	-15.9%	8.3	9.9%
N#CC1=C(N)Oc2cc(O)ccc2C1c1cccs1 (configuration not stated)	-2.8%[10 µM]	-105.7*	-8.6%
Cc1ccc(S(=O)(=O)N2CCCC(C(=O)Nc3cccnc3)C2)cc1 (configuration not stated)	3.3%	-14.5	-1.6%
COc1ccc(-n2c3c(cc(C(=O)N4CCC(C)CC4)c2=O)C(=O)CC(C)(C)C3)cc1	-5.1%	19.7	24.5%
CCCOc1c(Br)cc(C2C3=C(CCCC3=O)N(C)C3=C2C(=O)CCC3)cc1OC	.	-98.1*	9.9%
COCCNC(=O)COC(=O)CSCc1nc2ccccc2s1	-24.5%[0.074 µM]	-21.7	3.4%
CCOC(=O)C(C)NC(=O)Cn1ncc2c(=O)oc3ccc(C)cc3c21 (configuration not stated)	5.8%[10 µM]	.	3.5%[9.22 µM]
CC(=O)Nc1sc2c(c1C#N)CCCC2	-7.6%	5.4	8.6%
CN1CCN(C2=Cc3ccccc3Sc3cc(F)c(Cl)cc32)CC1	-3.6%[10 µM]	-6.4	?
O=S(=O)(Nc1nc2ccccc2nc1Cl)c1ccc(Br)cc1	-6.3%	.	10µM*
Cc1ccc(S(=O)(=O)Nc2nc(-c3ccc(F)cc3)cs2)cc1	-11.6%[10 µM]	.	-0.3%[9.22 µM]
Cc1nc2cnc(N3CCNCC3)nc2n(Cc2cccs2)c1=O	26.5%	.	.
CCOC(=O)/C=C/S(=O)(=O)c1ccc(NC(C)=O)cc1	-161.6%	-1.9	3.98µM*
Cc1nn(C)cc1CNC(=O)c1cccc(Br)c1	-13.6%[10 µM]	13.2	17.3%
SMILES	HTT cytoprotect	PNC inhibitor	HttQ103 aggreg
CCCCN(CC)CCNC(=O)c1cc2c(C)nc3ccccc3c2o1	-5.8%	?	8.9%
O=C(CCCn1c(=O)[nH]c2ccsc2c1=O)N1CCCCC1	-7.0%	?	-5.4%
CN(C)CCCn1c2c3ccccc3ccc2c2oc(=O)c3ccccc3c21	-39.5%[10 µM]	.	.
COc1cccc(C2c3c(oc4ccc(F)cc4c3=O)C(=O)N2CCN2CCOCC2)c1OC (configuration not stated)	6.3%[10 µM]	53.9	-4.8%
Cc1cc(NC(=O)c2cc3ccccc3o2)cc(C)c1OCC(=O)N1CCOCC1	-29.1%	-22.3	-1.2%
O=C(CSc1nnc(CNC(=O)c2ccccc2F)o1)NCCc1ccccc1	-5.6%	25.2	-1.1%
CCN(C(=O)CC(C)C)c1nnc(Cn2nnc3ccccc32)s1	0.891µM*	.	-27.0%
O=[N+]([O-])c1ccc(C[n+]2cccc3c4ccccc4ccc32)cc1	?	.	17.0%
Cc1nnc(SCC(=O)NC23CC4CC(CC(C4)C2)C3)n(N)c1=O	25.8%	.	-15.9%
O=C(NC(=S)Nc1cccc(CO)c1)c1ccc(-c2ccccc2)cc1	5.2%[0.074 µM]	?	-9.7%
Cc1cnc(NC(=O)CSc2nnc(COc3c(C)cccc3C)o2)s1	12.6%[10 µM]	-119.3*	5.5%
Cc1ccc(CC2SC(=O)NC2=O)cc1Cl (configuration not stated)	-13.9%[10 µM]	-100.0*	-15.5%
COc1ccc(/C=C/C(=O)OCC(=O)Nc2ccc(Cl)c(S(=O)(=O)N(C)C)c2)cc1OC	4.6%[10 µM]	-110.0*	19.7%
N/C(=N\O)c1ccncc1	19.0%[10 µM]	.	0.0%[9.22 µM]
